Data from PubChem BioAssay AID2025 (NMMLSC, 2009).
Among all 330,000 compounds or so, about 980 (0.3%) were called active.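 The calls were made as follows: active = percent response vs DMSO below 50%; inconclusive = fewer than 70 events counted for the yeast strain; inactive = the rest.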 What follows is part of a selection rich in actives, with near analogues and random picks from the rest.

Test: compounds altering RPL19A-GFP fluorescence, TOR branch – cell-based, S. cerevisiae, multiplex flow cytometry, MLPCN, primary screen (AID 2025);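 also: median channel GFP fluorescence of the barcoded RPL19A-GFP strain; ratio of sample median GFP to plate DMSO average so 100% = DMSO; lower means less RPL19A-GFP as with rapamycin TOR inhibition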
Conditions: S. cerevisiae RPL19A-GFP strain, 3 h, at 10 µM, hits give low values
With O=c1c2c(nc3cc(-c4cccc(Cl)c4)[nH]n13)CCCC2 the percent response vs DMSO was 99.2% (inactive). With CC(=O)c1ccc(N2CCN(C(=O)CCNC(=O)Cn3ccc4ccccc4c3=O)CC2)cc1 the percent response vs DMSO was 104% (inactive). For O=C(COc1ccc(-n2cnnn2)cc1)Nc1ccccc1Cl, the percent response vs DMSO was 33.1% [may fluoresce violet] (active). With O=C(C1CCCO1)N(c1ccc(F)cc1)C1C=CS(=O)(=O)C1 (stereo not drawn) the percent response vs DMSO was 97.9% (inactive). For COc1ccc(NC(=O)CN(C)C(=O)CC2CCCCC2)cc1, the percent response vs DMSO was 96.3% (inactive). With O=C(N/N=C/c1ccc(Cl)c(Cl)c1)c1ccc2nc[nH]c2c1 the percent response vs DMSO was 99.3% (inactive). For CCCc1ccc(-c2c(C)sc(NC(=O)c3ccnn3C)c2C#N)cc1, the percent response vs DMSO was 98% (inactive). For COc1ccccc1OCCNc1cc(N2CCOCC2)ccc1[N+](=O)[O-], the percent response vs DMSO was 99.1% (inactive). For COc1ccc(C(=O)Nc2ncc3c(n2)-c2ccccc2CC3)cc1, the percent response vs DMSO was 97.8% (inactive). In the case of COc1ccc(NC(=O)c2cccc(Cl)c2)c[n+]1[O-], the percent response vs DMSO is reported as 106% (inactive). With Cc1ccc(NC(=S)N(CCCN2CCCC2)Cc2cccn2Cc2ccc(Cl)cc2)cc1 the percent response vs DMSO was 99.4% (inactive). For COc1ccc(N(CCC#N)S(=O)(=O)c2ccc(Cl)cc2)cc1, the percent response vs DMSO was 99.2% (inactive). For Cc1c(C(=O)Nc2cccc(-c3nnc4n3CCCCC4)c2)oc2ccccc12, the percent response vs DMSO was 111% (inactive). With O=C(Nc1ccccc1)c1nnsc1S(=O)(=O)c1ccc(Cl)cc1 the percent response vs DMSO was 46.8% (active). For Cc1cccc(NC(=O)c2cccc(C(=O)Nc3cccc(C)c3C)n2)c1C, the percent response vs DMSO was 49.4% [may fluoresce violet] (active). In the case of CN(CCCNC(=O)CN1C(=O)CC(C)(C)S(=O)(=O)c2ccccc21)C1CCCCC1, the percent response vs DMSO is reported as 91.3% (inactive). In the case of CCC(c1nnnn1Cc1ccco1)N(CCc1ccccc1)Cc1cc2cccc(C)c2[nH]c1=O (stereo not drawn), the percent response vs DMSO is reported as 100% (inactive). With COc1cc(SC)ccc1C(=O)NNC(=O)C1COc2ccccc2O1 (stereo not drawn) the percent response vs DMSO was 95% (inactive). With O=C(c1cc(S(=O)(=O)N2CCOCC2)ccc1Cl)N1CCOCC1 the percent response vs DMSO was 112% (inactive). In the case of COc1ccc(C(=O)NC2CC2)cc1OC1CCN(Cc2ccc(SC)cc2)CC1, the percent response vs DMSO is reported as 101% (inactive). For COc1cc(OC)c(C(=O)OCC(=O)N2CC(=O)Nc3ccccc32)cc1OC, the percent response vs DMSO was 93.3% (inactive). For O=C(O)c1cc(S(=O)(=O)NC2CCCc3ccccc32)ccc1O (stereo not drawn), the percent response vs DMSO was 34.1% [may fluoresce violet] (active). In the case of CCC(=O)N1c2ccc(S(=O)(=O)CCC(=O)N3CCN(c4ccccc4)CC3)cc2CC1C (stereo not drawn), the percent response vs DMSO is reported as 105% (inactive).
